# About 2,600 (16%) of roughly 16,000 compounds were called active. Another 20% or so got no clear call; they are omitted. Calls come from the whole dose curve; as a rule, active = well fitted curve in the direction sought with a large enough effect; inconclusive = small, poorly fitted or top-dose-only effect, or effect the other way; inactive = no such curve, though single readings can be large or run the other way. These entries were drawn from the full list.
# Target: Cytochrome P450 2D6 (Homo sapiens) (UniProt P10635)
# Test: Cytochrome panel assay with activity outcomes
# Settings: recombinant CYP, pro-luciferin dealkylation, luminescence, p450-cyp2d6; series mostly up to 57.1 µM; activity, negative = inhibition: at the top concentration
# % is set by controls: 0 for no effect and ±100 for the full control effect.
# Cytochrome P450 2D6 (Homo sapiens), sequence (P10635 whole entry, looked up): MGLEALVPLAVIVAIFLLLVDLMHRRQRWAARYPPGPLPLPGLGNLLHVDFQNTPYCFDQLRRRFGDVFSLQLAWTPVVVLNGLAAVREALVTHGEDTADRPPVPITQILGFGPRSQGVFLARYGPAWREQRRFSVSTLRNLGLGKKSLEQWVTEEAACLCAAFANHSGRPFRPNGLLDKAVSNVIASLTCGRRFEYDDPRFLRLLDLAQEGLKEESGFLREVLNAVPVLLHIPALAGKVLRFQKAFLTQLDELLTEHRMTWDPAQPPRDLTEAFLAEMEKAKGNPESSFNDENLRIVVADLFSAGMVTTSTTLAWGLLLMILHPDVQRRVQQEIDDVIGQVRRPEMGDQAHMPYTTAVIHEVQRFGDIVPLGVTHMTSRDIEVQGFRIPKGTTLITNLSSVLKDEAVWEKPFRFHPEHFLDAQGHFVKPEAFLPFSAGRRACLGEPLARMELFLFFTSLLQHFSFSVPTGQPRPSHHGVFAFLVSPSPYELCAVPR
Structure (SMILES),"activity, negative = inhibition",AC50
CCc1cc2c(NCc3ccco3)ncnc2s1,,17.8 µM (active)
CC(=O)n1nc(-c2ccco2)nc1N,-8.48% (inactive),
CCOCCCN1CC(C(=O)NCCc2ccc(C)cc2)CC1=O (configuration not stated),,3.55 µM (active)
O[C@@H]1[C@@H](OCc2ccccc2)OC[C@H](O)[C@@H]1O,0.194% [at 11.4 µM] (inactive),
Cc1ccc2nc(SCc3nnc(-c4ccccc4[N+](=O)[O-])o3)c(C#N)cc2c1,-4.06% (inactive),
COc1ccccc1-c1nc(NCc2cccs2)c2ccccc2n1,,1 µM (active)
O=C(O)/C=C\C(=O)Nc1ccc2c(c1)-c1ccccc1C2,8.73% [at 11.4 µM] (inactive),
NS(=O)(=O)c1ccc(N=C2C(=O)Nc3ccccc32)cc1,2.35% [at 11.4 µM] (inactive),
O=C(N/N=C/c1c[nH]c2ccccc12)c1cc(-c2ccc(-c3ccccc3)cc2)n[nH]1,-8.44% (inactive),
CN(C)S(=O)(=O)c1ccc(NC(=O)c2cc(F)c(F)cc2Cl)cc1,-9.35% (inactive),
CCn1c(C)nc2c1C(=O)c1ccccc1C2=O,-24.8% (inactive),
CCN(CC(=O)Nc1ccc2c(c1)OCCO2)C(=O)c1cccc(S(=O)(=O)N2CCOCC2)c1,-15.4% (inactive),
NS(=O)(=O)c1cc2c(cc1C(F)(F)F)N[C@H](Cc1ccccc1)NS2(=O)=O,-5.27% [at 25.6 µM] (inactive),
CN1c2ccccc2C(O)=C(C(=O)Nc2ccccc2)S1(=O)=O,4.83% (inactive),
COc1ccccc1-c1nc(N2CCN(C)CC2)c2ccccc2n1,-14.6% (inactive),
CC(C)CN1CC[C@@]2(CCCN(S(=O)(=O)c3ccccc3)C2)C1,,0.501 µM (active)
CCN(CC)C(=O)CSc1nnc(CNc2ccc(F)cc2)o1,16.3% (inactive),
N[C@H](C(=O)O)[C@H](O)C(=O)O,7.74% (inactive),
CC(C)(C)NC(=O)COC(=O)c1cncc(Br)c1,-14.1% (inactive),
O=C(CSc1ccc(Cl)cc1)Nc1ccc(N2CCN(c3ccccc3)CC2)c(F)c1,-1.75% (inactive),
CO[C@@H]1COC(=O)[C@H]2CCCN2C(=O)[C@@H](C)COC(=O)CCC[C@H]1C,12% [at 11.4 µM] (inactive),
Cn1c(CCNC(=O)c2ccccc2Cl)n[nH]c1=S,-4.47% (inactive),
Cc1cc(C)cc(-n2nnnc2SCC(=O)Nc2nc(-c3ccc(F)cc3)cs2)c1,-3.64% (inactive),

Structure (SMILES),"activity, negative = inhibition",AC50
COc1ccc2c(c1)CCCC21NC(=O)N(CC(N)=O)C1=O (configuration not stated),11.4% (inactive),
COc1cccc(Nc2ncc3nc(-c4cccs4)c(=O)n(Cc4cccs4)c3n2)c1,6.03% (inactive),
CCN(CC)c1ccc(NC(=O)CSc2nnc3nc(C)cc(C)n23)cc1,12.6% (inactive),
O=c1[nH]ncn2cccc12,1.89% (inactive),
O=c1c(-c2cccs2)nc2cncnc2n1-c1ccccc1,-5.51% (inactive),
Cn1cc(-c2nc3cnc(N4CCOCC4)nc3n(CCC#N)c2=O)c2ccccc21,6.34% (inactive),
CN(CCC(=O)O)S(=O)(=O)c1ccccc1,4.74% [at 11.4 µM] (inactive),
CCOc1ccc(Cc2nc(C)c(CC(=O)N3CCOCC3)c(=O)[nH]2)cc1,-12.7% (inactive),
COc1cccc(-c2cc(N(C)Cc3ccco3)ncn2)c1,,15.8 µM (active)
CCN(CC(=O)NCc1cccs1)S(=O)(=O)c1ccc(C(C)C)cc1,,3.55 µM (active)
Nc1nc2c(c(=O)[nH]1)N[C@H](CCNc1ccc(C(=O)O)cc1)CN2,1.76% [at 11.4 µM] (inactive),
CN(C)c1nc(-c2cccnc2)nc2ccccc12,,15.8 µM (active)
O=C(Nc1cccc(F)c1)N1CCCC2(CCN(S(=O)(=O)c3ccccc3)CC2)C1,,12.6 µM (active)
Cc1noc(C)c1-c1cncnc1Nc1ccccc1,-7.49% (inactive),
CCOc1nc(N2CCCCC2)nc(-n2cc(-c3ccccc3)nn2)n1,10.5% (inactive),
Cc1ccc(C(=O)NC(=S)Nc2cc(-c3nc4ccccc4s3)ccc2C)cc1,5.16% (inactive),
COC(=O)[C@@H]1O[C@@H](c2c(OC)c(OC)c(C)c(OC)c2OC)[C@H](C)[C@@H](O)[C@@H]1C,15.2% [at 11.4 µM] (inactive),
c1ccc(-c2noc(-c3ccc4ccccc4c3)n2)cc1,-26.1% (inactive),
COC(=O)c1c(-n2c(C)cc(C=O)c2C)sc2c1CCCC2,-0.395% (inactive),
CCc1nc(SCC(=O)c2ccc(Cl)s2)c2oc3ccccc3c2n1,17.7% (inactive),
Cc1[nH]c2c(C)ccc(C)c2c1CC(=O)O,-12.2% [at 11.4 µM] (inactive),
N#CCCn1c(=O)c(-c2cccs2)nc2cnc(OCc3ccccc3)nc21,-4.83% (inactive),
COc1ccc(-c2nc3cnc(OC)nc3n(CCc3ccccc3)c2=O)cc1,2.49% (inactive),

Structure (SMILES),"activity, negative = inhibition",AC50
Cn1c(=O)c(-c2ccc(F)cc2)nc2cnc(Oc3ccccc3)nc21,1.71% (inactive),
COC(=O)c1cc(C(=O)c2cccc(Cl)c2Cl)cn1C,-19.6% (inactive),
O=C(OCC1CC(c2ccccc2)=NO1)c1ccc(Cl)cc1 (configuration not stated),-3.1% (inactive),
CCNC(=O)c1c(NC(C)=O)sc2c1CCCC2,4.74% (inactive),
N#Cc1cccc(-c2ccc3ncnc(NC4CCNCC4)c3c2)c1,-2.46% (inactive),
O=C(CC(c1ccccc1)c1ccccc1)Nc1ccc2c(c1)OCCO2,,0.251 µM (active)
CCCSc1nnc2n(N)c(=O)c3ccccc3n12,-7.37% (inactive),
Cc1c2cnccc2c(C)c2c1c1ccccc1n2CCOC(=O)c1ccccc1,,3.16 µM (active)
COc1ncc2nc(-c3cc(F)cc(F)c3)c(=O)n(-c3ccccc3)c2n1,4.41% (inactive),
c1ccc(CCSc2nccn2-c2ccccc2)cc1,,1.41 µM (active)
Cc1ccc(S(=O)(=O)N[C@H](C(=O)Oc2ccc3c(C(F)(F)F)cc(=O)oc3c2)c2ccccc2)cc1,-6.64% (inactive),
CN(C)C(=O)c1ccc(-c2nccc(Nc3ccc(F)cc3)n2)cc1,-8.36% (inactive),
Nc1ccccc1Oc1ncc(C(F)(F)F)cc1Cl,-15.3% (inactive),
COc1ccc(NC(=O)c2ccc3c(=O)n(Cc4ccco4)c(=S)[nH]c3c2)c(OC)c1,-14.5% (inactive),
CCOc1ccc(OCC)c(-c2c(=O)n(OCc3ccccc3C(=O)OC)c3ccccc3[n+]2[O-])c1,15.3% (inactive),
CCn1c(=O)c2[nH]c(-c3ccccc3)nc2n(CC)c1=O,3.55% (inactive),
COc1ccc(OC)c(NC(=O)CSCc2cnn(-c3ccccc3)c2-n2cccc2)c1,-26.4% (inactive),
CN(C)Cc1ccccc1-c1nc(N2CCOCC2)c2ccccc2n1,,7.94 µM (active)
CCCCN(C(=S)Nc1ccccc1)C1CCS(=O)(=O)C1 (configuration not stated),-11.8% (inactive),
CCOC(=O)[C@H](CCc1ccccc1)N[C@@H](C)C(=O)N1CCC[C@H]1C(=O)O,3.29% [at 25.6 µM] (inactive),
O=S(Cc1ccccc1)CC(O)(c1ccccc1)c1ccccc1 (configuration not stated),,2.24 µM (active)
